# Compound activity: PubChem BioAssay, National Center for Advancing Translational Sciences (NCATS)
# The list is not random: actives were taken first. Their share in the collection is about 1.4%.
# PINK1 modulator – changes PINK1 expression. AID 624263. Potency, µM (series often up to 76.6 µM), for the others: at the highest dose activation (PINK1 increase), hits mostly activators. actives 0.2% (n = 410,000). PINK1 immunofluorescence, high-content cytometry, 24 h; active = well fitted activation curve with a large enough effect; inconclusive = small, poorly fitted or top-dose-only effect; cell line not stated here; also: potency is read from the fitted curve at half-maximal effect; % of control where 0% means no effect; nearly all actives have a fitted effect of over 65% in size
#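 Decision-based qHTS: stable cells, 24 h exposure to five compound concentrations, CCCP as control. Fixed cells stained for PINK1 plus nuclear, mitochondrial and cell markers, cytometer read.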
# ALOX12 inh – ALOX12 (human) lipoxygenase inhibition. P18054. purified 12hLO, xylenol orange hydroperoxide absorbance. Potency, µM (doses to about 108 µM), without a hit: at the top dose activity change, negative = inhibition, usual class: inhibitors. actives 1.1% (n = 580,000); also: potency is read from the fitted curve at half-maximal effect; % is scaled to controls: 0 for no effect and ±100 for the full control effect
#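 Purified human 12hLO (150 nM final) in 25 mM Hepes, 0.01% Triton X-100, pH 7.0 was preincubated 15 min at room temperature with compound. Then 40 uM arachidonic acid was added, 30 min. Hydroperoxide was read by Fe-XO absorbance ratio 573/405 nm.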
# p53 reactivator – restores transcriptional activity of mutant p53; H1299 p53-A138V BP100-luciferase reporter, luminescence, 24 h; Potency, µM (doses to about 92.2 µM), inactives show top-dose activity change, positive = activation, actives largely listed as activators; actives 0.063% (n = 320,000); AID 504706; also: potency is read from the fitted curve at half-maximal effect; % of control where 0% means no effect; nearly all actives have a fitted effect of over 45% in size
#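 p53-null H1299 cells stably carrying temperature-sensitive p53-A138V and a BP100-luciferase reporter were pinned with compounds (4-point, 1:5 series) and held 24 hrs at 37 deg C. Luminescence was read 10 min after detection reagent.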
# Mm-Cpn inhibitor – M. maripaludis TRiC chaperonin inhibition; purified Mm-Cpn ATPase, ADP Transcreener TR-FRET; Potency, µM (highest dose often 76.9 µM), for inactives: at the top dose activity, negative = inhibition, most hits filed as inhibitors; actives 0.031% (n = 330,000); AID 504842; also: potency is read from the fitted curve at half-maximal effect; % is scaled to controls: 0 for no effect and ±100 for the full control effect; nearly all actives have a fitted effect of over 80% in size
#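 TR-FRET (320 nm excitation; 590 and 665 nm emission) reports ADP made from 10 uM ATP by 25 nM enzyme; compounds were preincubated 10 min, reaction run 30 min, both at 37°C.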
# S-ASM inh – human S-ASM enzyme inhibition; P17405; placental ASM, HMU-PC fluorogenic substrate, 60 min; Potency, µM (titrated, usually from 57.5 µM), for the others: at the top dose activity change, negative = inhibition, most hits filed as inhibitors; actives 0.006% (n = 340,000); AID 504937; also: potency is read from the fitted curve at half-maximal effect
# Target sequence (P17405 47-631 limits assumed): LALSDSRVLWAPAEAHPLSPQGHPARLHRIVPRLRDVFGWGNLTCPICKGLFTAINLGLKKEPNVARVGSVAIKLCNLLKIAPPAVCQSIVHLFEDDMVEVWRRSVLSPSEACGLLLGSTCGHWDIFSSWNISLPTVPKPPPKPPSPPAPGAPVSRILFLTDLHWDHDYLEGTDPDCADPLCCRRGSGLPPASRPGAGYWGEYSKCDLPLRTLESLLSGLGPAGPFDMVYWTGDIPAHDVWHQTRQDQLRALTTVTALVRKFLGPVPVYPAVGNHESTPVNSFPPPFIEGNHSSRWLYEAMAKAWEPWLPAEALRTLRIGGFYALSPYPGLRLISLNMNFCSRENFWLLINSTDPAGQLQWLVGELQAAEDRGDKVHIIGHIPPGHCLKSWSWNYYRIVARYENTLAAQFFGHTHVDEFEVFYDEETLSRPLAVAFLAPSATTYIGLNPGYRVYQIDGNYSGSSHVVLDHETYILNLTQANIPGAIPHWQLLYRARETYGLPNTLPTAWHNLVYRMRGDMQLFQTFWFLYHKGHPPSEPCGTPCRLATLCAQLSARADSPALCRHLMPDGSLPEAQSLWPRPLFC
#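 Human placenta-derived ASM preincubated with compound 10 min at room temperature, then reacted with 9 uM (final) fluorogenic HMU-PC substrate for 60 min at 37 C. Stop solution raises pH to 10; fluorescence read at Ex 386/Em 447 nm.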
# CCT chaperon mod – cytosolic chaperonin activity modulation; purified chaperonin ATPase assay, HTRF ADP detection, 30 min; activity change, % (concentration not given with the values), hits read low; actives 0.3% (n = 360,000); AID 651819; in the data active = activity change below about -30%; also: % is scaled to controls: 0 for no effect and ±100 for the full control effect
#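 ATPase activity: ADP formed was measured by HTRF Transcreener (665/615 nm ratio) after 30 min at 37 deg C with 10 uM ATP. Compounds screened at one 76 uM concentration against 40 or 20 nM TRiC in Tris pH 7.4/KCl/MgCl2/DTT buffer.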
# * marks the source's active call; other numbers are inactive results; i = inactive; ? = inconclusive; nt = no result given; ! = a repeat was not active; [ ] = another dose, or the depositor's remark. Unless noted, calls follow the shape of the dose curve; as a rule, active = well fitted curve in the direction sought with a large enough effect; inconclusive = small, poorly fitted or top-dose-only effect, or another doubt; inactive = no such curve, though single readings can be large; an effect the other way counts as inactive or inconclusive.
SMILES,PINK1 modulator,ALOX12 inh,p53 reactivator,Mm-Cpn inhibitor,S-ASM inh,CCT chaperon mod
COc1ccc([C@H]2C[C@@H](O)[C@@H](O)[C@@H]2NC(=O)c2nc3ccccc3s2)cc1,nt,8.1%[176 µM],nt,nt,nt,nt
COc1ccc(CC(=O)Nc2ccc([C@@H](O)[C@H]3COCC(=O)N3CC(C)C)cc2)cc1,nt,51.1%[176 µM],nt,nt,nt,nt
COc1ccc(CNC(=O)[C@@H](NC(=O)N2CCn3c2nc2ccccc23)C(C)C)cc1,nt,23.9%,nt,nt,nt,nt
Cc1ccc(C2NNC(=O)C2NC(=O)c2ccccc2)cc1 (centres undefined),-0.1%,25.1µM*,0.2%,1.2%,4.2%,-0.3
Cn1c(=O)c(=O)n(C)c2cc(N3CCCC3)c(NS(=O)(=O)c3ccc(Cl)cc3)cc21,1.5%,39.8µM*,-9.0%,2.2%,6.3%,-0.6
Cn1c(=O)c2c(nc(Sc3ccccc3)n2Cc2ccccc2Cl)n(C)c1=O,nt,9.3%,nt,nt,nt,nt
COc1cc(OC)c(C2CC(=O)N3CN(c4ccccc4)CSC3=C2C#N)cc1OC (centres undefined),-2.8%,2.82µM*,14.2%,-0.5%,-0.2%,0.1
COc1cccc(C2CC(=O)N3CN(c4ccccc4F)CSC3=C2C#N)c1 (centres undefined),3.0%,8.91µM*,1.0%,-7.6%,-3.6%,-0.3
O=C(/C=C/c1ccccc1)NC(NC(=S)Nc1cccc(Cl)c1)C(Cl)(Cl)Cl (centres undefined),?,-1.1%,-25.5%,-2.7%,-1.4%,0.4
COC(=O)CCC(=O)Nc1sc(Cc2ccccc2)c(C)c1C(N)=O,-0.2%,20µM*,3.4%,-4.6%,-0.3%,3.8
CC1(CCc2ccccc2)NC(=S)N(c2ccc(Cl)cc2)N1 (centres undefined),5.5%,?,9.8%,1.8%,-9.1%,0.6
C/C(=N\NC(=S)NCc1ccccc1)c1ccc2ccccc2c1,1.8%,44.7µM*,?,-1.7%,nt,2.1
N#C/C(=C/c1ccc(OC(F)F)cc1)c1ccc(C(F)(F)F)cn1,nt,38.5%,nt,nt,nt,nt
O=C(N/N=C/c1ccncc1)c1cccc(S(=O)(=O)N2CCCC2)c1,3.2%,11.0%,4.6%,-0.8%,0.8%,-0.7
COc1ccc(S(=O)(=O)N(CCc2ccccc2)CC(=O)NC(C)C)cc1,5.3%[38.3 µM],31.6µM*,-6.4%,0.7%,0.9%,0.4
CN(CCS(=O)c1ccccc1)Cc1ccc2c(c1)OCCO2 (centres undefined),nt,18.7%,nt,nt,nt,nt
Cc1cc(/C=C2\SC(=S)NC2=O)c(C)n1-c1ccc(O)cc1,0.7%,28.2µM*,?,1.2%,-17.9%,-3.0
COc1ccc(S(=O)(=O)CC(=O)c2cc3cc(Br)ccc3oc2=O)cc1,2.9%,7.94µM*,-0.8%,-0.4%,-3.1%,1.4
Cc1ccc(C(=O)Nc2ccc(CN3CCN(C)CC3)c(C(F)(F)F)c2)cc1C#Cc1cnc2cccnn12,nt,0.344µM*,nt,nt,nt,nt
CCC/C=C/c1ccc(CN2C(C(C)C)C(=O)N(Cc3cn(Cc4ccco4)nn3)CCS2(=O)=O)cc1 (centres undefined),6.1%,44.7µM*,nt,nt,nt,0.9
C#CCOCCOCCOCCNc1nc(N2CCN(C(=O)Cn3cc(CCCCN)nn3)CC2)nc(N2CCN(C(=O)Cn3cc(CCCN=C(N)N)nn3)CC2)n1,1.1%,2.51µM*,-1.5%,-2.1%,2.6%,-5.1
COC(=O)C1=C(C)NC(=O)NC1c1ccc(OC)cc1 (centres undefined),nt,7.5%,nt,nt,nt,nt
Cc1ccc2c(CN(C)CCOc3ccccc3F)cc(=O)oc2c1C,nt,-15.8%,nt,nt,nt,nt
O=[N+]([O-])c1cccc(-c2ccc(CN3CCN(c4ccccc4)CC3)o2)c1,2.9%,7.08µM*,7.5%,-0.4%,-2.5%,-0.6
O=C(O)c1cc(-c2ccco2)nc2ccc(Br)cc12,0.9%,15.8µM*!,24.1%,-22.6%,2.3%,-1.0
SMILES,PINK1 modulator,ALOX12 inh,p53 reactivator,Mm-Cpn inhibitor,S-ASM inh,CCT chaperon mod
COc1ccc(C2=Nc3ccccc3N(C(=O)c3ccc4c(c3)OCO4)C2C(=O)NCc2ccccc2)cc1 (centres undefined),nt,-23.2%,nt,nt,nt,nt
COc1cccc(C2CC3(CC(C)(C)NC(=S)N3)Oc3cc(O)ccc32)c1 (centres undefined),4.1%,?,-7.4%,-0.3%,-1.1%,-1.4
COC(=O)c1ccc([C@H]2Nc3ccc(S(=O)(=O)Nc4ccc(F)cc4)cc3[C@H]3C=CC[C@H]32)cc1,0.7%,5.0%,nt,nt,nt,nt
Cc1ccc(-c2nc3cccnc3s2)cc1NC(=O)c1ccccc1Cl,nt,-14.6%,nt,nt,nt,nt
c1ccc(C2CCCN2Cc2nnc(-c3ccco3)o2)cc1 (centres undefined),nt,30.9%,nt,nt,nt,nt
CCCCC(=O)Nc1nonc1-c1ccc(F)cc1,nt,15.9%,nt,nt,nt,nt
O=C(NCc1ccco1)c1cc2cc(Br)ccc2[nH]1,nt,31.6µM*,nt,nt,nt,nt
COc1cc(C(C)=O)ccc1OCC(=O)Nc1ccc(Cl)c(S(=O)(=O)N2CCOCC2)c1,1.8%,-13.5%,-17.3%,-9.3%,-3.1%,-98.1*
CCC1(C)Cc2c(sc3nc(SC)nc(N4CCCCC4)c23)CO1 (centres undefined),nt,25.5%,nt,nt,nt,nt
CCCn1nc(S(=O)(=O)N2CCCCC2)c(C(=O)OCC)c1C,nt,6.31µM*,nt,nt,nt,nt
O=C(O)c1ccc(N/N=C/C(Br)=C/c2ccccc2)cc1,2.0%,39.8µM*,?,-2.1%,-2.4%,-0.6
CCOCc1nnc(NC(=O)CSc2ccccc2)s1,-0.7%,?,8.9%,-2.8%,-0.9%,-2.0
O=C(Nc1cccc(C(=O)N2CCCCC2)c1)C1CC1,-0.6%,10.5%,nt,nt,-4.1%,-48.0*
CCN(CC)C(=O)c1cc(-c2ccc(Br)cc2)nc2ccccc12,nt,18.3%,nt,nt,nt,nt
N#CC1=C(N)Oc2c(O)cc3ccccc3c2C1c1ccsc1 (centres undefined),-1.7%,44.7µM*,1.1%,0.7%,-8.3%,0.9
COC(=O)CCc1nc2ccccc2[nH]c1=O,3.7%[38.3 µM],0.0%,-15.2%,-1.9%,16.8%,-0.3
COc1ccc(Cn2c(=S)[nH]c3ccccc32)cc1,3.4%,44.7µM*,-3.7%,-0.5%,-0.7%,2.2
Cc1nc(CCNC(=O)Cc2ccsc2)no1,nt,35.5µM*,nt,nt,nt,nt
